We go through 86 sequences from PMC10668032, “Altered binding affinity of SIX1-Q177R correlates with enhanced WNT5A and WNT pathway effector expression in Wilms tumor”.

In all, about 33,000 sequences were measured (“e-score”: median about -0.05, highest 2% from about 0.38 on). This excerpt belongs to a sample that is enriched for the highest values.

The test has as its target T1, SIX1-Q177R homeodomain (human, UniProt Q15475 108-198, Q177R).
T1 sequence: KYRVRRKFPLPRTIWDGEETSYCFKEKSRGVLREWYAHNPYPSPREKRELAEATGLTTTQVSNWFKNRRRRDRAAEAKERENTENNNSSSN
The test can be described thus: universal protein binding microarray; Universal all-10-mer PBM (8x60K, AMADID 030236), 300 nM GST-tagged protein, Alexa Fluor 488 anti-GST; buffer, salt, pH and temperature not stated (as in Berger); high values mean tight binding. As to conditions: protein: ivt; tags: N-terminal GST; dsDNA, one strand shown. The procedure, abridged:
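After in vitro transcription/translation, GST-tagged homeodomains were quantified against a recombinant GST standard curve by anti-GST western blot. They were then placed in duplicate at 300 nM final concentration on universal 'all 10-mer' protein binding microarrays of 8×60K format.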
For GTGGTGCA, the binding signal came to 0.189 ± 0.00669 E-score.

Consider ACCAGGCA, for which the binding signal is 0.151 ± 0.0134 E-score.

Consider ACCCCCAT, for which the binding signal is 0.272 ± 0.0289 E-score.

Regarding CACCGACA, the binding signal worked out at 0.374 ± 0.0291 E-score.

For AGTGTAGG, the binding signal came to 0.411 ± 0.00742 E-score.

With ACACGGGG, the binding signal worked out at 0.4516 ± 0.00397 E-score.

Consider ATACTCCC, for which the binding signal was determined as 0.162 ± 0.0435 E-score.

Consider CACGCACA, for which the binding signal is 0.262 ± 0.00327 E-score.

As for CCCGACCA, the binding signal came out at 0.204 ± 0.0179 E-score.

As for GACACTAC, the binding signal worked out at 0.434 ± 0.00877 E-score.

As for GGTGCATA, the binding signal was determined as 0.195 ± 0.0199 E-score.

On to CGCGTGTC, for which the binding signal amounted to 0.414 ± 0.00637 E-score.

Turning to ACCCTAGA, the binding signal turned out to be 0.176 ± 0.00214 E-score.

With GGGTTTCA, the binding signal amounted to 0.15 ± 0.00187 E-score.

For GTAGACAC, the binding signal was 0.409 ± 0.0281 E-score.

Take ATGTGTAA: the binding signal was 0.225 ± 0.00674 E-score.

As to AACCCCAA, the binding signal came to 0.205 ± 0.00313 E-score.

For GGGGTTAC, the binding signal was found to be 0.261 ± 0.0216 E-score.

As for GTTAAGGA, the binding signal worked out at 0.163 ± 0.00211 E-score.

In the case of ACTATGCG, the binding signal amounted to 0.17 ± 0.0186 E-score.

On to ACGGGGTG, for which the binding signal was 0.338 ± 0.0174 E-score.

Consider CGTGTGAA, for which the binding signal stood at 0.302 ± 0.00315 E-score.

In the case of ACTCCGGC, the binding signal was 0.233 ± 0.0256 E-score.

For the sequence AGCACCAC, the binding signal came out at 0.272 ± 0.00962 E-score.

With CGGGGGTA, the binding signal was determined as 0.315 ± 0.029 E-score.

With GTATCGCA, the binding signal amounted to 0.234 ± 0.0133 E-score.

For the sequence CTTCTACC, the binding signal turned out to be 0.203 ± 0.0258 E-score.

In the case of ACGCGAGT, the binding signal amounted to 0.162 ± 0.045 E-score.

Consider ATGTGTCA, for which the binding signal turned out to be 0.253 ± 0.0258 E-score.

Consider ATCCCGTG, for which the binding signal was determined as 0.228 ± 0.0211 E-score.

For GACGCCAC, the binding signal was found to be 0.201 ± 0.00624 E-score.

With AATAGGGG, the binding signal turned out to be 0.171 ± 0.0238 E-score.

As to ATTGTGTA, the binding signal came out at 0.151 ± 0.0397 E-score.

CTCGACCC: the binding signal came out at 0.182 ± 0.0618 E-score.

For TACACAGA, the binding signal turned out to be 0.152 ± 0.0583 E-score.

Turning to CCCTTAGG, the binding signal is 0.175 ± 0.00592 E-score.

Turning to GGATCCCC, the binding signal was 0.298 ± 0.0202 E-score.

As to CTCGGACA, the binding signal worked out at 0.171 ± 0.0363 E-score.

As for CCCCTTAC, the binding signal was 0.245 ± 0.00846 E-score.

In the case of ACCCGCCG, the binding signal was 0.258 ± 0.00942 E-score.

For the sequence ACCCGCTC, the binding signal came out at 0.227 ± 0.00437 E-score.

As for AAATACAC, the binding signal was found to be 0.403 ± 0.0413 E-score.

With AGTGTCGA, the binding signal amounted to 0.408 ± 0.0268 E-score.

In the case of AAACTAGA, the binding signal came out at 0.163 ± 0.00455 E-score.

On to GCAGTGTA, for which the binding signal worked out at 0.415 ± 0.0107 E-score.

Consider AGAGCGTG, for which the binding signal amounted to 0.189 ± 0.00653 E-score.

As to ATTACCCC, the binding signal amounted to 0.294 ± 0.00817 E-score.

GCGCACAC: the binding signal is 0.289 ± 0.0303 E-score.

Regarding ACAGACAC, the binding signal was determined as 0.392 ± 0.013 E-score.

Regarding AGTGTGGA, the binding signal stood at 0.162 ± 0.0186 E-score.

CGTGATAC: the binding signal stood at 0.248 ± 0.0091 E-score.

In the case of ACACGAAT, the binding signal is 0.31 ± 0.00916 E-score.

For CACGAAAC, the binding signal was 0.152 ± 0.0288 E-score.

Turning to AGTACACA, the binding signal was 0.253 ± 0.0191 E-score.

As for AGCTCGTG, the binding signal was 0.244 ± 0.0101 E-score.

Consider TGTCATAA, for which the binding signal came to 0.1985 ± 0.00132 E-score.

Turning to ACACGTCC, the binding signal came to 0.373 ± 0.00921 E-score.

Regarding ATACCCGA, the binding signal came to 0.241 ± 0.0123 E-score.

As to CCGGGTAA, the binding signal was 0.177 ± 0.0166 E-score.

Take TGCAGACA: the binding signal is 0.167 ± 0.00968 E-score.

As for ACTATACG, the binding signal was found to be 0.178 ± 0.015 E-score.

As for GGATCTGA, the binding signal came out at 0.194 ± 0.0532 E-score.

For the sequence GAGATACC, the binding signal worked out at 0.225 ± 0.0222 E-score.

On to GATTACAC, for which the binding signal was 0.451 ± 0.00984 E-score.

As for ACACGGTA, the binding signal amounted to 0.385 ± 0.0298 E-score.

Regarding GATCCCCC, the binding signal came out at 0.368 ± 0.0192 E-score.

In the case of AGGCTACC, the binding signal came out at 0.187 ± 0.00757 E-score.

Consider AGGGTAGG, for which the binding signal is 0.176 ± 0.00576 E-score.

Regarding CCATACAC, the binding signal worked out at 0.3962 ± 0.00378 E-score.

Take GGGTGTAA: the binding signal amounted to 0.478 ± 0.01 E-score.

Take CTACACGA: the binding signal was 0.388 ± 0.00636 E-score.

Take GGGTAACC: the binding signal came out at 0.196 ± 0.00371 E-score.

On to AGAAACGG, for which the binding signal amounted to 0.152 ± 0.0193 E-score.

In the case of CACCTCCG, the binding signal came to 0.344 ± 0.00638 E-score.

For the sequence ACGCCCCC, the binding signal worked out at 0.19 ± 0.00645 E-score.

In the case of ATGACACA, the binding signal was 0.275 ± 0.0196 E-score.

CTTCACAC: the binding signal was 0.278 ± 0.0221 E-score.

For the sequence ACTCCATG, the binding signal came to 0.212 ± 0.0247 E-score.

As for ACACGAAA, the binding signal turned out to be 0.302 ± 0.0196 E-score.

For the sequence CCCACTCC, the binding signal amounted to 0.159 ± 0.0222 E-score.

On to CACACAGG, for which the binding signal came out at 0.182 ± 0.0584 E-score.

For the sequence CACTTGCC, the binding signal is 0.227 ± 0.036 E-score.

In the case of ACACTCAG, the binding signal is 0.387 ± 0.00387 E-score.

Consider CCCTGCAG, for which the binding signal was found to be 0.185 ± 0.0216 E-score.

For GGGGTTCA, the binding signal came to 0.256 ± 0.0435 E-score.

Consider CACCCGGG, for which the binding signal was 0.327 ± 0.0154 E-score.
